PubChem BioAssay (NCI)
About 83,000 compounds went through this panel and 20% of them were active in at least one assay; those are over-represented in the sample as a whole.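 Single-concentration screen, 48 h exposure, 96-well plates. Endpoint: percent growth. Below 10 = active.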 Activity calls are given as the source filed them.

Test system: UO-31 renal
Assay: NCI-60 one-dose screen, 48 h (100 = growth as untreated, 0 = no growth, -100 = all killed)
Conditions: 10 µM unless noted

SMILES	growth
C#C[C@]1(O)CC[C@H]2[C@@H]3CC=C4c5sc(Nc6cccc(C)n6)nc5CC[C@]4(C)[C@H]3CC[C@@]21C	-15.4% (active)
Clc1ccc(-c2csc(N/N=C/c3nc4ccccc4n3C3CC3)n2)cc1	84.3% (inactive)
O=C(NNc1nc2cc(F)c(F)cc2n2cccc12)c1ccncn1	20.7% (inactive)
CCn1c2ccc(/C=N/NS(=O)(=O)CCN(C)C)cc2c2cc(/C=N/NS(=O)(=O)CCN(C)C)ccc21	88% (inactive)
COc1ccc(-c2nnc(/N=C3/C(=O)Nc4ccc(Br)cc43)o2)cc1	81.3% (inactive)
O=C(CCCCCCN1CC(=O)N2[C@@H](c3ccc(Cl)c(F)c3)c3[nH]c4ccccc4c3C[C@H]2C1=O)NO	75.3% (inactive)
O=C(N/N=C\c1ccc(Cl)cc1)c1ccc2nc(-c3ccc(Br)cc3)[nH]c2c1	15.9% (inactive)
O=C1CSC(=O)N1Cc1cc2ccccc2nc1Cl	77.7% (inactive)
CCCCSc1nnc(-c2ccc(-c3ccc(Cl)cc3)nc2C)o1	93.4% (inactive)
COc1ccc(/C=N\NC(=O)c2ccc3nc(-c4ccc(Br)cc4)[nH]c3c2)cc1	75.9% (inactive)
NS(=O)(=O)c1ccc(Nc2nc(N/N=C/c3ccc([N+](=O)[O-])cc3)nc(Nc3ccccc3)n2)cc1	81.9% (inactive)
COc1cc(NC2=C(Cl)C(=O)c3nc(C)ccc3C2=O)cc(OC)c1	-94.6% (active)
Cc1ccc(/C=C/CC(=O)Nc2ccc(C(=O)Nc3ccc(F)cc3N)cc2)cn1	58.9% (inactive)
O=C(c1ccc(O)cc1)[C@@H]1[C@@H]2CCCN2[C@@]2(C(=O)N(C(=O)c3ccc(F)cc3)c3ccccc32)[C@H]1c1ccc(F)cc1	60.4% (inactive)
COc1ccc(S(=O)(=O)n2cc(C=O)c3ccccc32)c(OC)c1	52.4% (inactive)
C#C[C@]1(O)CC[C@H]2[C@@H]3CC=C4c5sc(Nc6cc(Cl)ccn6)nc5CC[C@]4(C)[C@H]3CC[C@@]21C	-51.3% (active)
N#C/C(=C\c1ccc2ccccc2c1)C(=O)Nc1sc2c(c1C#N)CCC2	78.2% (inactive)
CN1CCN(Cc2ccc(NC(=O)c3cncc(C#Cc4cnc5ccc(O[C@H]6CCOC6)nn45)c3)cc2C(F)(F)F)CC1	-94% (active)
C/C=C/C=C1\C[C@H]2CO[C@H](O2)C1=O	88.2% (inactive)
O=C(NNc1nc2cc(F)cc(F)c2n2cccc12)c1ncccn1	16% (inactive)

SMILES	growth
C#CCOc1ccc(/C=N/Nc2nc(-c3cc(Cl)ccc3Cl)cs2)cc1	68.5% (inactive)
COc1ccc(-c2nc(SCC(C)C)nc(N/N=C\c3cccc([N+](=O)[O-])c3)c2C#N)cc1	-36.4% (active)
CNC(=O)c1cc(Oc2ccc3nc(NC(=O)c4ccc(CN5CCN(C)CC5)c(C(F)(F)F)c4)sc3c2)ccn1	58.5% (inactive)
C#C[C@]1(O)CC[C@H]2[C@@H]3CC=C4c5sc(Nc6ccc(OC)nc6)nc5CC[C@]4(C)[C@H]3CC[C@@]21C	32.6% (inactive)
O=C1Nc2ccc(Br)cc2/C1=N\c1nnc(-c2ccc(Cl)cc2)o1	62.3% (inactive)
CC(C)c1nn(-c2ccccc2)c(N2CCCCC2)c1/C=N/NC(N)=S	64.5% (inactive)
COc1cc(/C=C/C(=O)c2ccc(N3CCN(C)CC3)cc2)ccc1F	56.5% (inactive)
CC1CCN(S(=O)(=O)c2ncsc2-c2ccccc2)CC1	86.9% (inactive)
O=C1[C@@H]2Cc3c([nH]c4ccccc34)[C@H](c3c(Cl)cccc3Cl)N2C(=O)CN1C1CCN(Cc2ccccc2)CC1	14% (inactive)
C#C[C@]1(O)CC[C@H]2[C@@H]3CC=C4c5sc(Nc6ccncc6)nc5CC[C@]4(C)[C@H]3CC[C@@]21C	-61.8% (active)
C#CCOc1ccc(/C=N/Nc2nc(-c3cc4cc(Br)cc(Br)c4oc3=O)cs2)cc1	88.5% (inactive)
O=C1c2c(c3c4cccnc4[nH]c3c3ccc4ccccc4c23)C(=O)N1CCN1CCCCC1	36.9% (inactive)
NS(=O)(=O)Oc1ccc2nc(Nc3ccc(F)c(F)c3)ccc2c1	73.3% (inactive)
Cc1ccc(-c2csc(N/N=C/c3nc4ccccc4n3C3CC3)n2)cc1	16.1% (inactive)
O=C1c2c(c3c4cc(Br)ccc4[nH]c3c3ccc4ccccc4c23)C(=O)N1CCN1CCCCC1	48.7% (inactive)
Cc1cnc2nc(NN)[nH]n12	81.3% (inactive)
O=C(NCCCCCCNC(=O)c1c2c(nc3ccccc13)-c1cccnc1SC2)c1c2c(nc3ccccc13)-c1cccnc1SC2	38.8% (inactive)
COc1cc(/C=N/n2cnc3oc(-c4ccccc4)cc3c2=N)cc(CN2CCCC2)c1O	9.45% (active)
C#C[C@]1(O)CC[C@H]2[C@@H]3CC=C4c5sc(Nc6cccc(Cl)n6)nc5CC[C@]4(C)[C@H]3CC[C@@]21C	-37.8% (active)
